Compound activity: PubChem BioAssay, National Center for Advancing Translational Sciences (NCATS)
TR SRC2 fluor cs – Total Fluorescence Counterscreen for Inhibitors of the Interaction of Thyroid Hormone Receptor and Steroid Receptor Coregulator 2. TRb/SRC2 Texas Red total fluorescence interference. Potency, µM (top dose mostly 106 µM). 280,000 tested, 0.29% active. AID 1479, 2009; active = well fitted curve in either direction with a large enough effect; inconclusive = small, poorly fitted or top-dose-only effect
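Flags fluorescent or light-absorbing compounds by total fluorescence, S + 2P, at 555 nm excitation and 632 nm emission. Mixture: 20 nM Texas Red SRC2 peptide, 0.6 uM human TRb LBD, 1 uM T3, 5% DMSO; compound exposure 5 h at ambient temperature.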
ERG Ets-DNA blk – qHTS for Small Molecule Inhibitors of the ERG Ets/DNA interaction; Transcriptional regulator ERG (Homo sapiens), P11308; fluorescence polarization, His-ERG Ets domain / labelled DNA; Potency, µM (highest dose often 76.9 µM), actives largely listed as inhibitors; 370,000 tested, 0.028% active; active = well fitted inhibition curve with a large enough effect in the polarisation, with a control signal flat; inconclusive = small, poorly fitted or top-dose-only effect, or effect the other way, or a change in a side signal; inactive = no such curve, though single readings can be large or run the other way; the % refers to the polarisation;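 note: polarization taken with two DNA probes labelled with fluorescein and Texas red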
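His-tagged ERG Ets domain (1 uM in the protein solution; 300mM KCl, 50mM Tris-HCl, 1mM EDTA, 1mM DTT, pH 7.5) received compound, then a probe mix of 5 nM fluorescein-DNA and 100nM Texas-615-DNA. Fluorescence polarization was read for both dyes.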
CBFb-RUNX1 inh – qHTS Assay for Compounds Blocking the Interaction Between CBF-beta and RUNX1 for the Treatment of Acute Myeloid Leukemia; Runt-related transcription factor 1 (Homo sapiens) + Core-binding factor subunit beta …; AlphaScreen CBFb-His/RUNX1-biotin binding, biochemical; Potency, µM (top dose mostly 59.8 µM), most hits filed as inhibitors; 230,000 tested, under 10 active
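Bead-based AlphaScreen assay; binding partners His-tagged CBF-beta and biotinylated RUNX1 at 30 nM each. Compound exposure 15 min after a 20-min protein preincubation; bead step 90 min; all steps at room temperature.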
RGS12 GoLoco inh – qHTS Assay for Inhibitors of RGS12 GoLoco Motif Activity (Red Fluorophore); Gai1:RGS12 GoLoco peptide FP, rhodamine, 10 min; 230,000 tested, 0.44% active; Guanine nucleotide-binding protein G(i) subunit alpha-1 (Homo sapiens), P63096; Potency, µM (series often up to 61.6 µM), hits mostly inhibitors; active = well fitted inhibition curve with a large enough effect, not every such curve was filed as active; inactive = no such curve, though single readings can be large or run the other way; note: nearly all actives have a fitted effect of over 30% in size
Target sequence (P63096 whole entry, looked up): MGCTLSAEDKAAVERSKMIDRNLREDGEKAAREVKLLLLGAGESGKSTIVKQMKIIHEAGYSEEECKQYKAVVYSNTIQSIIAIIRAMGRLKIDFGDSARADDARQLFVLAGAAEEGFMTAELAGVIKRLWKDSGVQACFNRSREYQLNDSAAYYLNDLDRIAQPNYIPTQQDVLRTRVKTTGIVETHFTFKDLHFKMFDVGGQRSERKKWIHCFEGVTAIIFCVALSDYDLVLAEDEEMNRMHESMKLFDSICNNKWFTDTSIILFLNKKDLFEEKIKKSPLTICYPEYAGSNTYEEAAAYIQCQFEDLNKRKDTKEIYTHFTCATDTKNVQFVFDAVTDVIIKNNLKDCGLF
TRb SRC2 PPI – qHTS for Inhibitors of the Interaction of Thyroid Hormone Receptor and Steroid Receptor Coregulator 2; 280,000 tested, 0.065% active; TRbeta-SRC2 peptide binding, fluorescence polarization; receptor liganded with 1 µM T3; Thyroid hormone receptor beta (Homo sapiens), P10828; Potency, µM (doses to about 106 µM), usual class: inhibitors; AID 1469, 2008; note: nearly all actives have a fitted effect of over 50% in size
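Read-out is fluorescence polarization (555 nm excitation, 632 nm emission) of a Texas Red SRC2 coactivator peptide; loss of signal reflects blocked binding to human TRb ligand-binding domain in the presence of 1 uM T3.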
a7 integrin act – qHTS for Activators of Integrin-Mediated Alleviation for Muscular Dystrophy; Potency, µM (series often up to 38.3 µM), most hits filed as activators; alpha7betagal myoblasts, beta-gal FDG fluorescence, 48 h; 350,000 tested, 0.064% active; note: nearly all actives have a fitted effect of over 60% in size
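Alpha7betagal+/- myoblasts (passage 13) were plated 16-24 hr, then exposed to compounds (1:260 dilution of DMSO stock) for 48 hours at 37C. After MPER lysis, β-galactosidase reporter activity was read as FDG fluorescence (ex 480/em 540) after 30 minutes.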
Numbers stand for hits; - = inactive; ? = inconclusive; . = not tested or not shown; ! = repeats disagree; [ ] = another dose, or the depositor's remark. An excerpt weighted towards active compounds, which were near 0.45% of everything screened. Unless noted, calls come from the whole dose curve; as a rule, active = well fitted curve in the direction sought with a large enough effect; inconclusive = small, poorly fitted or top-dose-only effect, or another doubt; inactive = no such curve, though single readings can be large; an effect the other way counts as inactive or inconclusive.

SMILES	TR SRC2 fluor cs	ERG Ets-DNA blk	CBFb-RUNX1 inh	RGS12 GoLoco inh	TRb SRC2 PPI	a7 integrin act
O=C(Nc1nc2ccccc2[nH]1)c1ccc(F)cc1	-	-	-	-	-	-
CCOc1ccc(-c2c(C)nn3c(C)c(C(=O)NCc4ccc(Cl)cc4)cnc23)cc1OCC	251µM[quencher]	-	.	.	-	.
N#C/C(=C\c1ccc(O)c([N+](=O)[O-])c1)c1nc2ccccc2s1	-	?	?	-	-	-
O=C(/C=C/c1ccc(OCc2ccccc2)c(OCc2ccccc2)c1)c1cccnc1	1122µM[quencher]	-	-	-	-	-
Cc1ccc(Cl)cc1NC(=O)N1CCC2(CC1)Oc1ccccc1C(=O)N2Cc1ccccc1F	35.5µM[quencher]	-	.	.	-	.
Cc1cc2ccccc2n1CCNC(=O)C(C)Oc1ccccc1 (configuration not stated)	?	?	-	-	50.1µM	-
CC(C)ON(C(C(=O)NO)C(C)C)S(=O)(=O)c1ccc(-c2ccccc2)cc1 (configuration not stated)	-	.	-	.	-	.
CCCOc1nc(SCCC)nc2c1cnn2-c1ccccc1	-	-	-	-	-	11µM
Cc1ccc(NC(c2nnc(-c3ccccc3)o2)c2ccccc2F)c([N+](=O)[O-])c1 (configuration not stated)	251µM[quencher]	-	.	.	-	.
CC(C)Cn1nc(NC(=O)c2cccc(Cl)c2)c2cc3ccccc3nc21	1413µM[quencher]	-	.	.	-	.
CCCCCCCCCCCCCCCCOC[C@H](COP(=O)([O-])OCC[N+](C)(C)C)OC(=O)CCCCCCCC(=O)O	-	.	-	.	-	.
COc1ccc(C2CC(=O)c3cc(-c4nc(-c5cccc([N+](=O)[O-])c5)cs4)c(=O)n(-c4ccccc4)c3C2)cc1 (configuration not stated)	-	-	.	.	-	.
N#CC1=C(N)Oc2ccc3ccc(O)cc3c2C1c1ccsc1 (configuration not stated)	-	-	-	13µM	-	-
O=C(c1ccccc1)N1CCCN(c2nccc(C(F)(F)F)n2)CC1	-	-	-	-	-	-
CNCc1ccccc1Sc1cccc(O)c1	-	-	-	-	-	-
O=C(c1ccc(Cl)c([N+](=O)[O-])c1)N(Cc1cccc(Cl)c1)C1CCS(=O)(=O)C1 (configuration not stated)	112µM[quencher]	-	-	-	-	-
Nc1ccc2nc(-c3ccc(-c4nc5ccc(N)cc5[nH]4)cc3)[nH]c2c1	.	-	.	.	.	-
COc1cc(/C=C(\C#N)c2nc3ccccc3s2)cc([N+](=O)[O-])c1O	25.1µM[quencher]	-	.	-	-	-
COC(=O)c1c(Oc2ccc(OC)cc2)nnc(-c2ccccc2)c1-c1ccccc1	794µM[quencher]	-	.	.	-	.
O=[N+]([O-])c1cccc(NC(=S)NCCc2ccccc2)c1	316µM[quencher]	-	-	-	-	-
CC(C)c1ccc(NC(=O)CN2C(=O)c3ccccc3S2(=O)=O)cc1	.	-	.	.	.	10µM
CC(=O)N(C1CC(C)C(C#N)(C#N)C1(C#N)C#N)N(C)C (configuration not stated)	-	-	-	-	-	-
COc1ccc(O)c(/C=N/NC(=O)c2cc(=O)[nH]c3ccccc23)c1	-	-	.	-	-	5.6µM
Cc1c(N=NC2=C(O)CCCC2=O)c(=O)n(-c2ccccc2)n1C	-	-	-	18µM	-	-
NCCCCCCCCCCCC(=O)O	-	.	.	.	-	.
SMILES	TR SRC2 fluor cs	ERG Ets-DNA blk	CBFb-RUNX1 inh	RGS12 GoLoco inh	TRb SRC2 PPI	a7 integrin act
Cc1nc2ccccc2n1CCC(=O)O	-	-	-	-	-	-
C[n+]1cnn2c1SCC1(COC1)C2	-	-	-	10µM	-	-
COc1ccc(Nc2ncnc3ccc(Br)cc23)cc1OC	.	-	.	.	.	4µM
Cc1ccc2nc(-c3ccc(C)o3)c(Nc3ccc4c(c3)OCCO4)n2c1	0.0013µM[quencher]	-	.	.	-	.
CC(=O)[C@H]1CC[C@@H]2[C@]1(C)CC=C1[C@@]23C=C[C@]2(C[C@H](O)CC[C@@]12C)[C@H](C(=O)O)[C@@H]3C(=O)O	.	.	.	-[14.2 µM]	.	.
O=C(COC(=O)C1CC(O)CN1S(=O)(=O)c1ccc(Cl)cc1)c1ccccc1 (configuration not stated)	0.112µM[quencher]	-	-	-	-	-
CC1(C)CC(N2CCOCC2)=CC(=[N+]2CCOCC2)C1	-	-	-	-	-	-
CC(=O)Nc1ccc(S(=O)(=O)NCc2ccc3[nH]c(C)cc3c2)cc1	-	-	-	-	-	-
CCCCCCCCCCCCCc1ccccc1	-	.	.	.	-	.
Nc1ccc(C(=O)O)c(O)c1 (tested in a mixture with another compound)	-	.	-	28µM	-	.
Cc1ccc(/C=N/n2c(=O)c(C(C)(C)C)nn3cnnc23)cc1	0.079µM[quencher]	-	-	-	?	-
N#CCCn1cc(/C=C2\NC(=S)N(c3ccccc3)C2=O)c(-c2ccc(-c3ccccc3)cc2)n1	-	-	-	-	-	-
O=C(NCCCN1CCCCC1)c1ccc2c(c1)sc1nc(-c3ccc(F)cc3)cn12	0.0009µM[quencher]	-	.	.	-	.
CCCN1C2CCCC1CC(NC(=O)c1cccc(Cl)c1)C2 (configuration not stated)	.	-	.	.	.	-
COc1ccc2oc(CS(=O)c3ccccc3)c(C(=O)O)c2c1 (configuration not stated)	.	-	.	.	.	12.6µM
CSCC[C@H](NC(=O)[C@@H](NC(=O)[C@H](CCC(=O)O)NC(=O)[C@H](CCSC)NC(=O)[C@H](CC(N)=O)NC(=O)[C@H](CCC(=O)O)NC(=O)[C@H](CC(N)=O)NC(=O)[C@H](CO)NC(=O)[C@H](C)N)[C@@H](C)O)C(=O)O	?	.	-	.	-	.
O=C(N/N=C/c1ccccc1)c1cc(=O)[nH]c2ccccc12	-	-	-	-	-	-
C/C(=C\C(C)CC(C)CC(C)C)C1CC(=O)OC1=O (configuration not stated)	-	.	.	.	-	.
N=c1oc2c3c4c(cc2cc1C(=O)Nc1ccccc1)CCCN4CCC3	-	-	?	3.98µM	-	-
O=C(O)CCCNc1cc(N2CCN(C3CCCCC3)CC2)c2noc3c2c1C(=O)c1ccccc1-3	39.8µM[fluorescent]	?	.	.	-	.
CCC(C(=O)Nc1ccccc1OC)n1c(C(=O)OC)cc2sc(Cl)cc21 (configuration not stated)	20µM[quencher]	-	.	.	-	.
CC1=C(/C=C/C(C)=C/C=C/C(C)=C/C=O)C(C)(C)CCC1	-	.	-	-	-	.
CC[C@H](C)[C@H](NC(=O)[C@@H]1CCCN1C(=O)[C@H](Cc1cnc[nH]1)NC(=O)[C@@H](NC(=O)[C@H](Cc1ccc(O)cc1)NC(=O)[C@@H](NC(=O)[C@H](CCCN=C(N)N)NC(=O)CNC)C(C)C)[C@@H](C)CC)C(=O)O	-	.	-	.	-	.
O=C(O)c1cc2cc(Cc3cccnc3)ccc2o1	-	.	-	28µM!	-	.
